# Bioassay records as filed in PubChem.
# An excerpt weighted towards active compounds, which were near 3.2% of everything screened.
# A3G deaminase: inhibitors of human APOBEC3G DNA deaminase | Q9HC16 | recombinant A3G, ssDNA deamination FAM/TAMRA fluorescence | inhibition, % at 20 µM | 330,000 tested, 0.28% active | AID 493012;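 active = inhibition of at least 40% at 20 µM, with no more than 30% in the related APOBEC3A deaminase screen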
# Target sequence (Q9HC16 whole entry, looked up): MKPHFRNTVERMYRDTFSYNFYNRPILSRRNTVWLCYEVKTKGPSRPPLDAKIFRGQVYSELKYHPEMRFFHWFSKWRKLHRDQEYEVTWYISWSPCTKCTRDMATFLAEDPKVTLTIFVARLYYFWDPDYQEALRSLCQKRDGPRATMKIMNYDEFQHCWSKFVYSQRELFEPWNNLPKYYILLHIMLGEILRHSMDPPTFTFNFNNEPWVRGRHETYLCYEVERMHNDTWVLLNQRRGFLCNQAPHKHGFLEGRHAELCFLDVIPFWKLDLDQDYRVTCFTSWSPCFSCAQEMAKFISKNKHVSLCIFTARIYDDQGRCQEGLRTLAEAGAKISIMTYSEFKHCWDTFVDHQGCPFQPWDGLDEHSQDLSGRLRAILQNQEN
# NTR1 ag: agonists of human neurotensin receptor NTR1; activation, % at 20 µM; AID 493036; P30989; NTR1-U2OS beta-arrestin-GFP spot imaging, agonist mode; 330,000 tested, 0.17% active;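 active = activation at or above 40% of the spot to cytoplasm intensity ratio, with at least 20 cells analyzed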
# APOBEC3A inh: inhibitors of human APOBEC3A DNA deaminase | 330,000 tested, 0.41% active | inhibition, % at 20 µM | recombinant A3A, FAM/TAMRA ssDNA deamination fluorescence | P31941;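 active = at least 40% inhibition at 20 µM here, with at most 30% in a related deaminase screen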
# Target sequence (P31941 whole entry, looked up): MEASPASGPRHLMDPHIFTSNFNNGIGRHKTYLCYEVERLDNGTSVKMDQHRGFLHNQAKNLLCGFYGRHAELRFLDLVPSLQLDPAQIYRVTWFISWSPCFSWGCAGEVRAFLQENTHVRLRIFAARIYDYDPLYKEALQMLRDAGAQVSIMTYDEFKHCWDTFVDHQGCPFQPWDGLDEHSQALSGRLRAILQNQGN
# AHR activator: activators of human aryl hydrocarbon receptor. activation, % at 5 µM. AHR-responsive luciferase reporter cells, luminescence. 320,000 tested, 2.5% active. P35869. AID 2796; in the data active = activation above about 47%
# A number is an active result; 0 = inactive; - = no result shown.
SMILES,A3G deaminase,NTR1 ag,APOBEC3A inh,AHR activator
CCCNC(=S)Nc1cc2oc3ccccc3c2cc1OC,0,0,0,52.6
COc1ccc(Cl)cc1Nc1nc(N)nc(C(F)(F)F)n1,0,0,0,0
Cc1ccc(C(=O)NCC(=O)OCC(=O)c2ccc(Br)s2)cc1,0,0,0,0
N#CC1(C#N)[C@@H](C(=O)C23CC4CC(CC(C4)C2)C3)C12CCOCC2,0,0,0,0
Cc1ccc(NP(=O)(c2ccc(N(C)C)cc2NC(=O)c2cccs2)N2CCOCC2)cc1Cl (configuration not stated),0,0,0,50
COc1cc2c(cc1NC(=S)Nc1ccccc1C)oc1ccccc12,0,0,0,0
COc1ccccc1-c1ccc(SCC(=O)NCCc2ccccc2)nn1,0,0,0,57.6
Cc1cccnc1Nc1nc(-c2ccc(O)cc2O)cs1,0,0,0,61
c1ccc(CN=C2NN=C(c3cc4ccccc4o3)CS2)cc1,0,0,0,0
COc1ccc(NC(=O)c2nc3ccccc3s2)cc1,0,0,0,0
CN1/C(=C\C=Nc2ccc3ccccc3c2)C(C)(C)c2ccccc21,0,0,0,55
O=S(=O)(Nc1c(O)ccc2ccccc12)c1ccc(F)cc1,0,0,0,55
CCN(CC)c1ccc(C=Nc2ccc(C)cc2C)c(O)c1,0,0,0,0
O=C(/C=C/c1ccccc1)N1CCC(N2CCC(C(=O)N3CCOCC3)CC2)CC1,0,0,0,0
COc1ccc(-n2cc3c(-c4cccc(Br)c4)nnc(C)c3n2)cc1,0,0,0,60.7
C/C(=N\Nc1nc2ccccc2[nH]1)c1ccc2c(c1)OCCO2,0,0,0,56
COCC1CCCN(C(=O)c2cc(COc3ccc4ncccc4c3)on2)C1 (configuration not stated),0,0,0,0
CCOc1ccccc1-c1nc(C(N)=O)c2[nH]c(=O)n(-c3cccc(C)c3)c2n1,0,0,0,64
O=C(O)c1ccc(S(=O)(=O)/N=C2\C=C(Nc3ccccc3F)C(=O)c3ccccc32)cc1,0,0,0,70
CC1=CCC(/C=N\Nc2nnc3c(n2)[nH]c2ccccc23)CC1 (configuration not stated),0,0,0,54.9
Cc1nn(-c2ccccc2)c(C)c1C(=O)OC(C)C(=O)NC1CCCCC1 (configuration not stated),0,0,0,0
Cc1nc(SCc2nc3ccccc3[nH]2)c2oc3cc(Br)ccc3c2n1,0,0,0,77.1
O=C(NC1CCCCC1)c1cc(-c2cccc(Cl)c2)on1,0,0,0,0
CN(C(=O)c1ccco1)c1nc(CC(=O)Nc2ccccc2)cs1,0,0,0,0
COc1ccc(-c2nc3ncccc3o2)cc1NC(=O)c1ccco1,0,0,0,76.3
SMILES,A3G deaminase,NTR1 ag,APOBEC3A inh,AHR activator
O=C(NCc1cccnc1)c1ccc(COc2ccc(Cl)cc2Cl)o1,0,0,0,0
CC1CN(S(=O)(=O)c2cc(C(=O)N(C)Cc3cccs3)ccc2Cl)CC(C)O1 (configuration not stated),0,0,0,0
CC(C)NC(=NCc1ccc(Cl)cc1Cl)Nc1ccccc1,0,0,0,0
CN(C)CCn1c(SCc2ccccc2C#N)nc2c(sc3ccccc32)c1=O,0,0,0,0
COc1cc(NC(=O)c2ccc(Cl)cc2)c(OC)cc1NC(=O)CN1CCCCC1,0,0,0,0
O=C(CSc1nncn1-c1ccccc1)Nc1cc(F)ccc1F,0,0,0,0
COc1ccc(/C=N/NC(=O)c2cccnc2)cc1CSc1ccccn1,0,0,0,0
CC1=Nn2c(nnc2-c2n[nH]c3c2CCC3)SC1,0,0,0,0
CC(c1ccccc1)n1cnc2ccccc2c1=O (configuration not stated),0,0,0,0
O=C(Nc1ccc(Cl)cc1Cl)C1CCCO1 (configuration not stated),0,0,0,0
Cc1cc(C(=O)COc2ccc(F)cc2Br)c(C)n1C1CC1,0,0,0,-
NC(=O)C(=O)N/N=C/c1c2ccccc2cc2ccccc12,0,0,0,0
O=C(Nc1nc(-c2ccccc2)ns1)c1cccs1,0,0,0,105.6
O=C(N/C(=C/c1cccnc1)C(=O)N1CCCCCC1)c1cccc(Br)c1,0,0,0,48
O=c1[nH]c(/C=C/c2ccccc2F)nc2ccccc12,0,0,0,-
O=c1[nH]c2ccccc2cc1-c1noc(-c2cccnc2)n1,0,0,0,73.0
Cc1cccc(S(=O)(=O)Nc2ccc(-n3c(C)nc4ccccc4c3=O)cc2)c1,0,0,0,0
S=c1[nH]nc(-c2ccccn2)n1/N=C/c1ccco1,0,0,0,0
NC(=S)C1COc2ccccc2O1 (configuration not stated),0,0,0,0
O=c1oc2ccccc2cc1-c1nc(-c2cccs2)cs1,0,0,0,62.2
Cc1nnc(SCCC(=O)Nc2nc(-c3ccccc3)ns2)s1,0,0,0,66.8
CCC(=O)Nc1cccc2cccnc12,0,0,0,0
Cc1cc(=O)oc2c1c(C)nn2-c1ccc(Br)cc1,0,0,0,67
Cc1cc(=O)oc2c1c(C)nn2-c1cccc(Cl)c1,0,0,0,71
Oc1ccc(O)c(Cc2nc3ccccc3s2)c1,0,0,0,0
SMILES,A3G deaminase,NTR1 ag,APOBEC3A inh,AHR activator
CC1C/C(=N/Nc2nc3ccccc3[nH]2)CC(C)(C)C1 (configuration not stated),0,0,0,89
NC(=S)Nc1nc2ccccc2s1,0,0,0,0
c1ccc(-c2noc(-c3cccnc3)n2)cc1,0,0,0,59.0
Cc1ccc(C)c(NC(=O)NCc2ccccn2)c1,0,0,0,0
Cc1ccsc1CN(C)Cc1nc(C2CC2)no1,0,0,0,0
Cc1ccc2oc(-c3ccccc3)nc2c1,0,0,0,0
COc1ccc(-c2ccc3c(N)c(C(=O)c4cccc(OC)c4)sc3n2)cc1,0,0,0,77
CC1=C(CC(=O)c2ccc(Cl)cc2)C(=O)c2ccccc2C1=O,0,0,0,55
COc1ccc(C2COC(=O)C2=N)c(NC(=O)c2ccc(Cl)cc2)c1 (configuration not stated),0,0,0,75.8
O=C(N/N=C/c1ccc(F)cc1)c1cccc(NC(=O)c2ccc(F)cc2)c1,0,0,0,59.7
Cc1[nH]n(C(N)=S)c(=O)c1N=Nc1cc(C(F)(F)F)ccc1Cl,0,0,0,0
O=C(Nc1ncc2c(n1)-c1ccccc1CC2)c1ccc(F)cc1,0,0,0,65
COc1ccccc1CCC(=O)NCCCn1ccc2ccccc21,0,0,0,0
Cn1c(-c2ccsc2)c(-c2cccs2)c2cc(Br)ccc21,0,0,0,63
NNC(=O)c1ccc(COc2cccc3ccccc23)o1,0,0,0,68.8
CC(=O)N1N=C(c2ccccc2)CC1c1ccccc1[N+](=O)[O-] (configuration not stated),0,0,0,0
N#Cc1c(C(F)(F)F)cc(-c2ccc(Cl)c(Cl)c2)nc1SCCN1CCOCC1,0,0,0,65
Cc1ccccc1NC1=C/C(=N\S(=O)(=O)c2cccs2)c2ccccc2C1=O,0,40,0,0
